Experimental findings from PubChem BioAssay (Tox21) are described below.

Each structure is given as a SMILES string. Inconclusive results are not listed. Calls of active or inactive are those of the source. The call rests on the fitted dose curve; in most records, active means well fitted activation curve with a large enough effect in the signal ratio in the repeat runs (not every such curve was filed as active); inconclusive means weak or mixed curves; inactive means flat fitted curve, though single readings scatter; the % refers to the signal ratio.
On the % scale 0 is the no-effect control and ±100 the full control effect; potency means the concentration at half of the fitted maximal effect.

This assay in a line: qHTS assay to identify small molecule agonists of the TGF-beta/Smad signaling pathway (AID 1346859). To be noted: SBE-bla HEK293T, TGF-beta/Smad beta-lactamase reporter, 5 h; series mostly up to 76.8 µM; activation: at the top concentration. The source says: U.S. Tox21 Program National Center for Advancing Translational Sciences [NCATS] NIH Chemical Genomics Center [NCGC] U.S. Environmental Protection Agency [EPA] National Institutes of Environmental Health Sciences [NIEHS] National Toxicology Program [NTP] U.S. Food and Drug Administration [FDA] Tox21 Assay Overview: Transforming growth factor beta (TGF-beta) superfamily consists of a large number of structurally related dimeric proteins that act as hormones or local mediators in regulating a wide range of biological functions. This superfamily includes TGF-betas themselves, the bone morphogenetic proteins (BMPs) and the activins. These ligands induce oligomerization of serine/threonine receptor kinases and phosphorylate the cytoplasmic signaling molecules of Smad protein family. CellSensor SBE-bla HEK 293T cell line (Life Technologies, Carlsbad, CA), responsive to TGF-beta was used to screen Tox21 10K compound library for identification of agonists/antagonists of the Smad signaling pathway. This cell line contains a beta-lactamase reporter gene under control of the Smad binding element (SBE) stably integrated into HEK 293T cells.
Tox21 Assay Protocol Summary: SBE-bla HEK 293T cells were dispensed at 4,000/well in 6 uL of assay medium into black wall/clear-bottom 1536-well plates using a Multidrop Combi (ThermoFisher Scientific, Waltham, MA) dispenser. After the assay plates were incubated at 37 C and 5% CO2 for an overnight, 23 nL of compounds dissolved in DMSO, positive controls or DMSO only was transferred to the assay plate by a Pintool station (Kalypsys, San Diego, CA). The assay plates were incubated at 37 C and 5% CO2 for 5 hr. One uL of LiveBLAzer B/G FRET substrate (Life Technologies) was added using a Flying Reagent Dispenser (Aurora Discovery, San Diego, CA) and the plates were incubated at room temperature for 2 hr. Fluorescence intensity (405 nm excitation, 460 nm and 530 nm emissions) was measured using an Envision plate reader (PerkinElmer, Shelton, CT).
In the case of `CCCCCCCCCCCCCCOS(=O)(=O)O`, the “activation” value is 5.05% (inactive).

Turning to `c1ccc(C(O[C@H]2CCCN(CCc3ccc4c(c3)OCO4)C2)c2ccccc2)cc1`, the “activation” value was -9.22% [at 35.3 µM] (inactive). On the same count and under the same terms, the same measure for `C[C@@H]1C[C@H]2O[C@@]3(O[C@@H]2C(C)(C)O)[C@H](O)[C@@]2(C)[C@@H]4CC[C@H]5C(C)(C)[C@@H](O[C@@H]6OC[C@@H](O)[C@H](O)[C@H]6O)CC[C@@]56C[C@@]46CC[C@]2(C)[C@@H]13`: -1.14% [at 35.3 µM] (inactive); for `N=c1ccn2c(n1)O[C@H]1[C@H](O)[C@@H](CO)O[C@H]12`: 1.23% (inactive). Regarding `Brc1c2ccccc2c(Br)c2ccccc12`, the Potency was 2.22 µM (active).

Consider `COc1cc2nc(N(C)CCCNC(=O)C3CCCO3)nc(N)c2cc1OC` (stereo not given), for which the “activation” value is 1.49% [at 35.3 µM] (inactive). As to `CC(C)O.CC(C)O.CCOC(=O)/C=C(\C)O.CCOC(=O)/C=C(\C)O.[Ti]`, the “activation” value is 1.31% (inactive). Still for that read-out and setting: the same measure for `Cc1cc(C(=O)O)ccc1[N+](=O)[O-]`: -4.02% (inactive). For `CCCCCCc1ccc(-c2ccc(C#N)cc2)cc1`, the “activation” value is 9.62% (inactive). On to `O=S(=O)(Oc1ccc(Cl)cc1)c1ccccc1`, for which the “activation” value was -0.0964% (inactive).

Regarding `CCC(Cl)CCC(Cl)C(Cl)CC(Cl)C(Cl)C(Cl)CCl` (stereo not given), the “activation” value was 0.897% (inactive). Same read-out and setting: the same measure for `CN(C)CCOC(c1ccccc1)c1ccc(Br)cc1` (stereo not given): -4.42% [at 35.3 µM] (inactive); for `C=CC(=O)OCCOc1ccccc1`: 2.39% (inactive); for `C[Si](C)(CCCN)O[Si](C)(C)CCCN`: -0.0011% (inactive). The same measure, in the same setting: the same measure for `O=C1[C@H]2CCCC[C@H]2C(=O)N1CCCCN1CCN(c2nsc3ccccc23)CC1`: -3.57% [at 35.3 µM] (inactive). Still for that read-out and setting: the same measure for `CCCCCC[C@@H](O)C/C=C\CCCCCCCC(=O)OC`: -7.52% (inactive); for `CC1=CC[C@H](C(C)C)C=C1`: 1.47% (inactive). In the case of `O=C(O)c1ccc(S(=O)(=O)O)cc1C(=O)O`, the “activation” value is -1.38% (inactive).

On to `CCC(C)c1cc(C(C)(C)C)c(O)c(C(C)(C)C)c1` (stereo not given), for which the “activation” value is -1.39% (inactive). Same read-out and setting: the same measure for `C=C(C)C(=O)OCCO`: -4.29% (inactive); for `O=C(O)C1(C(=O)O)CCC1.[NH2-].[NH2-].[Pt+2]`: 3.23% [at 35.3 µM] (inactive); for `O=C(NCC1CN(c2ccc(N3CCOCC3=O)cc2)C(=O)O1)c1ccc(Cl)s1` (stereo not given): -2.22% [at 35.3 µM] (inactive). For the molecule `CN(C)CCN(Cc1ccsc1)c1ccccn1`, the “activation” value is 0.269% [at 35.3 µM] (inactive). On the same count and under the same terms, the same measure for `OCCNCc1ccccc1`: 0.095% (inactive); for `CC1=CCCC(C)(C)C12CCC(C)O2` (stereo not given): 1.93% (inactive); for `C#CCN(C)CCCOc1ccc(Cl)cc1Cl`: -0.182% [at 35.3 µM] (inactive). Same read-out and setting: the same measure for `COc1cc2nc(N3CCN(C(=O)C4COc5ccccc5O4)CC3)nc(N)c2cc1OC` (stereo not given): -1.86% [at 35.3 µM] (inactive); for `CC(C)Nc1ccc(NC(C)C)c2c1C(=O)c1ccccc1C2=O`: -1.57% [at 35.3 µM] (inactive); for `NC(=O)C(c1ccccc1)(c1ccccc1)[C@@H]1CCN(CCc2ccc3c(c2)CCO3)C1`: -4.56% [at 35.3 µM] (inactive). Consider `C1CCCNCCC1`, for which the “activation” value is -0.867% (inactive).

`CC[N+](C)(CC)CCOC(=O)C(O)(c1ccccc1)C1CCCCC1` (stereo not given): the “activation” value was 2.35% [at 35.3 µM] (inactive). Still for that read-out and setting: as for `CCOC(=O)C(=O)CCc1ccccc1`, the figure is 8.83% [at 35.3 µM] (inactive); as for `COc1cc(Cl)ccc1Oc1ccc(Cl)cc1Cl`, 0.415% (inactive). Still for that read-out and setting: as for `Cc1[nH]c(C)c(Cl)c(=O)c1Cl`, the figure is 0.225% [at 15.8 µM] (inactive); as for `CCCCCCCCCOS(=O)(=O)O`, 2.76% (inactive); as for `CCCCC(CC)COC(=O)CCCCCCCCC(=O)OCC(CC)CCCC` (stereo not given), 0.262% (inactive).

In the case of `Cc1cc(N)c2cc(NC(=O)Nc3ccc4nc(C)cc(N)c4c3)ccc2n1`, the “activation” value is 4.51% [at 35.3 µM] (inactive).

As to `O=C1C(O)=C(O)C(=O)C(O)=C1O`, the “activation” value was -1.42% [at 35.3 µM] (inactive). The same measure, in the same setting: as for `Cc1cccc(C)c1NC(=O)CN(CC(=O)O)CC(=O)O`, the figure is 1.85% [at 35.3 µM] (inactive); as for `CCCCCCCN`, -0.193% (inactive).
